Screens from PubChem.
TRPML1 inh – qHTS for Inhibitors of the Human Mucolipin Transient Receptor Potential 1 (TRPML1); Mucolipin-1 (Homo sapiens), Q9GZU1; TRPML1-inducible cells, Ca2+ dye fluorescence, FDSS; stronger effect = lower value; inhibition of EC80 agonist-evoked calcium signal; activity change, negative = inhibition, % (concentration not given with the values); actives 0.02% (n = 390,000); AID 624415, 2012; in the data active = activity change below about -50%; inconclusive = between about -30% and that limit;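 note: stimulus is agonist 54-4 at its EC80 concentration; % is set by controls: 0 for no effect and ±100 for the full control effect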
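TRPML1-DL cells, Tet-induced overnight (~16 h, 37 °C) at 1,500 cells/well, were loaded with Ca8 no-wash dye plus quencher for 45-90 min at room temperature. Compounds were pinned during FDSS kinetic reading; agonist 54-4 at EC80 (4 uM final) then added.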
EPAC2 antag – qHTS for Antagonist of cAMP-regulated guanine nucleotide exchange factor 2 (EPAC2): primary screen; Rap guanine nucleotide exchange factor 4 (Homo sapiens), Q8WZA2; EPAC2 GEF exchange of Rap1B-BODIPY-GDP, fluorescence; Potency, µM (series often up to 114 µM), inactives show at the highest dose activity, negative = inhibition, usual class: inhibitors; actives 0.18% (n = 360,000); AID 720708, 2013; note: potency is the fitted concentration of half-maximal effect; % is set by controls: 0 for no effect and ±100 for the full control effect; nearly all actives have a fitted effect of over 45% in size
EPAC1 antag – qHTS for Antagonist of cAMP-regulated guanine nucleotide exchange factor 3 (EPAC1): primary screen; Rap guanine nucleotide exchange factor 3 (Homo sapiens), O95398; EPAC1 GEF assay, Rap1b-BODIPY-GDP exchange fluorescence; Potency, µM (highest dose often 115 µM), for the others: at the top dose activity change, negative = inhibition, most hits filed as inhibitors; actives 0.14% (n = 360,000);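 note: potency is the fitted concentration of half-maximal effect; plate controls were vehicle for no effect and positive control for full effect; nearly all actives have a fitted effect of over 50% in size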
EPAC1 agonist – qHTS for Agonist of cAMP-regulated guanine nucleotide exchange factor 3 (EPAC1): primary screen; Potency, µM (top dose mostly 154 µM), for inactives: at the top dose activation, most hits filed as activators; EPAC1 agonist qHTS, biochemical assay; response scale: 100% = response to 6.5 mM cAMP; actives 0.073% (n = 360,000); note: potency is the fitted concentration of half-maximal effect; nearly all actives have a fitted effect of over 60% in size
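Read-out is the fluorescence drop as BODIPY-GDP leaves Rap1B (480 nm excitation, 540 nm emission), recorded every 5 minutes over 30 minutes. Reactions held 100 nM EPAC1, 250 nM Rap1B–BODIPY-GDP and 50 uM GDP, with 6.5 mM cAMP setting full activation.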
TRPML1 ag – qHTS for Agonists of the Human Mucolipin Transient Receptor Potential 1 (TRPML1); activation, % (no concentration beside the values); TRPML1-expressing cells, Ca2+ dye fluorescence, FDSS; actives 0.12% (n = 410,000); AID 624414, 2012; in the data active = activation above about 50%; inconclusive = mostly about 30% to 49%; note: 0% is about no effect
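Tetracycline-induced TRPML1-DL cells are seeded and incubated overnight before loading with a no-wash Ca2+ dye and quencher. Agonist activity is taken from the 110 s fluorescence read following compound pin-transfer on an FDSS, before EC80 54-4 challenge.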
EPAC2 ag – qHTS for Agonist of cAMP-regulated guanine nucleotide exchange factor 4 (EPAC2): primary screen; Potency, µM (doses to about 154 µM), without a hit: at the top dose activation, most hits filed as activators; EPAC2 activation, biochemical qHTS; response scale: 100% = 6.5 mM cAMP response; actives 0.079% (n = 360,000); AID 720711, 2013; note: potency is the fitted concentration of half-maximal effect; nearly all actives have a fitted effect of over 50% in size
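Nucleotide exchange monitored as fluorescence drop when BODIPY-GDP leaves Rap1B. Reaction: 100 nM EPAC2, 250 nM RAP1B-BODIPY-GDP, 50 uM GDP, room temperature, kinetic read over 30 min. Activity expressed relative to 6.5 mM cAMP.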
The depositor's hits bear a star; ? = inconclusive; . = no result given. The list is not random: actives were taken first. Their share in the collection is about 0.4%. Unless noted, calls come from the whole dose curve; as a rule, active = well fitted curve in the direction sought with a large enough effect; inconclusive = small, poorly fitted or top-dose-only effect, or another doubt; inactive = no such curve, though single readings can be large; an effect the other way counts as inactive or inconclusive.

SMILES	TRPML1 inh	EPAC2 antag	EPAC1 antag	EPAC1 agonist	TRPML1 ag	EPAC2 ag
CNc1nc(N2CCCN(C)CC2)nc2cc(OC)c(OC)cc12	.	.	.	.	0	.
CCc1ccc2c(c1)NC(=O)C2(C)Cc1ccc(C(F)(F)F)o1 (configuration not stated)	.	20µM*	-21%	-24%	3	-10%
Cc1ccc(C(c2nnnn2C(C)(C)C)N(Cc2ccco2)Cc2cccs2)cc1 (configuration not stated)	-9	-9%	-2%	-4%	60*	-17%
Cc1ccc(C2CCN(C(=O)c3cnn(-c4cccc(Cl)c4)c3C3CCN(C(=O)OC(C)(C)C)CC3)C2)cc1 (configuration not stated)	-1	.	.	.	59*	.
Oc1ccc2ccccc2c1-c1sc(Nc2ccccc2)n[n+]1-c1ccc(F)cc1	20	50µM*	?	-79%	0	-336%
O=C(NCc1ccc(OC(F)(F)F)cc1)c1cccc2c1C(=O)c1ccc(N3CCC(Cc4ccccc4)CC3)cc1S2(=O)=O	24	32%	-3%	17%	1	-12%
CN(CCC#N)c1ccc(/C=C/c2ccnc3ccccc23)cc1	.	.	.	.	4	.
COc1ccc(C2=NN(c3ccc(C=O)cc3)C(c3ccccc3)C2)cc1 (configuration not stated)	39	4%	-13%	12%	2	10%
COc1ccccc1C(C)NCC(=O)c1c(C)[nH]c2ccccc12 (configuration not stated)	.	.	.	.	0	.
CCC(c1nnnn1Cc1cccs1)N1CCN(c2nc3ccccc3s2)CC1 (configuration not stated)	3	-5%	-1%	4%	13	16%
Cc1ccc(C)c(S(=O)(=O)Nc2cc(SCC(=O)O)c(O)c3ccccc23)c1	0	-6%	?	21%	0	4%
O=C(O)c1[nH]c2ccccc2c1C(c1cc(Cl)cc([N+](=O)[O-])c1O)c1c(C(=O)O)[nH]c2ccccc12	-6	-7%	25µM*	-5%	0	-4%
CCOc1ccccc1C=C1SC(=S)NC1=O	-9	?	?	-1%	-1	3%
O=C(NCC(c1ccco1)N1CCCC1)c1cccc(S(=O)(=O)Nc2ccc(Br)cc2)c1 (configuration not stated)	11	-2%	3%	2%	2	-11%
CC(C)(C)n1nnnc1C(c1ccc(F)cc1)N(Cc1ccc(F)cc1)Cc1ccco1 (configuration not stated)	-27	-7%	-30%	13%	?	2%
O=C(CSc1nnc2n(C3CCCC3)c(=O)c3ccccc3n12)N1CCCCCC1	37	0%	4%	1%	2	-2%
CC1(C)CCC(c2ccc(Cl)cc2)=C(CN2CCN(c3ccc(C(=O)NS(=O)(=O)c4ccc(N[C@H](CCN5CCOCC5)CSc5ccccc5)c(S(=O)(=O)C(F)(F)F)c4)cc3)CC2)C1	.	.	.	.	0	.
Cc1nn(C)c(C)c1N1C(=O)c2cccc3c(N)ccc(c23)C1=O	-11	374%	94%	100µM*	94*	100µM*
O=C1CC(=O)N(Cc2ccco2)C(=O)N1	14	?	?	20%	1	2%
CCCOc1ccc(NC(=O)c2c(-c3ccccc3)noc2C)cc1	-8	4%	9%	-27%	2	2%
Cc1ccc(CSC2=NCCN2S(=O)(=O)c2ccc(F)cc2)cc1	71	50µM*	?	8%	7	12%
Nc1ccc(S(=O)(=O)Nc2nccs2)cc1N=Nc1ccccc1[N+](=O)[O-]	13	10µM*	?	12%	2	-1%
O=c1[nH]nc(CNc2ccc(O)cc2)c2ccccc12	5	7%	35µM*	10%	0	0%
N#Cc1c(Nc2ccccc2)sc(C(=O)c2ccccc2)c1N	-10	35µM*	3%	3%	0	1%
CCc1nnc(NS(=O)(=O)c2ccc(NCc3cc(Cl)ccc3O)cc2)s1	4	?	?	-8%	-1	-4%
